This note sets out measurements from the supplement of paper PMC12494721.

Where a name gives a salt, the structure may show the parent alone.

Holding throughout (conditions): incubation time: 27 h, anaerobic, 37 °C
Experiment [1] relates to Clostridium sporogenes DSM 1664. Kind of experiment: growth (OD595) fold change vs plate DMSO controls (fold change (ratio)); higher = more growth. The method in brief:
(§1)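 To obtain OD, 595 nm absorbance readings were blank-subtracted, corrected for compound background using 20 µM compound solutions in water, and multiplied by a calibration factor of 5. They came from 96-well mGAM cultures grown anaerobically for 27 h at 37 °C and shaken before reading. Growth is the fold change relative to the median of plate DMSO controls. Two biological replicates were averaged, and fold changes above 1.5 were set to NA.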

In experiment [2] the test system is Escherichia coli IAI1. The description is as above. The method in brief:
as §1

Experiment [3] deals with Klebsiella aerogenes DSM 30053. Described as above. The method, boiled down: as §1
Experiment [4] has as its system Ruminococcus gnavus DSM 108212. The description is as above. The method, boiled down: as §1
Experiment [5] has as its system Klebsiella aerogenes DSM 30053. Kind of experiment: fold change of Histamine concentration vs plate DMSO controls (fold change (ratio)); higher = more amine produced, active = hit call of the paper (significant change in both replicates, either direction). The method, boiled down: (§2)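 Using LC–triple-quadrupole MS with dynamic MRM, amines were quantified against external calibration curves and corrected for drift within each batch. Samples were whole anaerobic mGAM cultures of four gut strains, grown 27 h at 37 °C from OD 0.1 before 1:1 dilution, extracted with cold acetonitrile/methanol containing 0.1% formic acid and centrifuged. Compounds were present at 20 µM final (sweeteners at 50 µM final). The numbers are fold changes versus plate DMSO controls, each the mean of 2 biological replicates.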

Experiment [6] deals with Clostridium sporogenes DSM 1664. Kind of experiment: fold change of Tryptamine concentration vs plate DMSO controls (fold change (ratio)); higher = more amine produced, active = hit call of the paper (significant change in both replicates, either direction). The method, boiled down:
as §2

In experiment [7] the test system is Ruminococcus gnavus DSM 108212. The experiment is described as above. The method, boiled down: as §2
In experiment [8] the test system is Escherichia coli IAI1. Nature of the experiment: fold change of Putrescine concentration vs plate DMSO controls (fold change (ratio)); higher = more amine produced, active = hit call of the paper (significant change in both replicates, either direction). The method, boiled down:
as §2

Experiment [9] relates to Klebsiella aerogenes DSM 30053. Described as above. The method in brief:
as §2

The subject of experiment [10] is Escherichia coli IAI1. Nature of the experiment: fold change of Cadaverine concentration vs plate DMSO controls (fold change (ratio)); higher = more amine produced, active = hit call of the paper (significant change in both replicates, either direction). The method in brief:
as §2

For experiment [11], the system named is Klebsiella aerogenes DSM 30053. The experiment is described as above. The method in brief:
as §2

The test system of experiment [12] is Ruminococcus gnavus DSM 108212. Nature of the experiment: fold change of 2-Phenylethylamine concentration vs plate DMSO controls (fold change (ratio)); higher = more amine produced, active = hit call of the paper (significant change in both replicates, either direction). The method, boiled down:
as §2

For the compound `C=C1CC[C@H](O)C/C1=C/C=C1\CCC[C@]2(C)[C@@H]([C@H](C)CCCC(C)C)CC[C@@H]12` [Cholecalciferol] (20 µM), the growth is 0.913 in experiment [1], 0.971 in experiment [2], 0.962 in [3] and 1.05 in experiment [4]. Further, the “fold change of Histamine concentration” value in [5] is 1.08 (inactive). The “fold change of Tryptamine concentration” value in [6] is 0.975 (inactive); in [7] it was 1.03 (inactive). In addition, the “fold change of Putrescine concentration” value is 0.96 (inactive) in experiment [8] and 1.01 (inactive) in experiment [9]. The “fold change of Cadaverine concentration” value in [10] was 0.984 (inactive); in [11], 1.07 (inactive). In experiment [12], the “fold change of 2-Phenylethylamine concentration” value was 1.13 (inactive).

With `OC[C@@H](O)[C@@H](O)[C@H](O)[C@H](O)CO` [Mannitol] (50 µM), the growth is 1.02 in [1], 0.924 in [2], 0.982 in [3] and 0.983 in experiment [4]. Besides, the “fold change of Histamine concentration” value in [5] is 1.04 (inactive). Further, the “fold change of Tryptamine concentration” value in experiment [6] is 1.01 (inactive); in experiment [7] it was 0.975 (inactive). Also, the “fold change of Putrescine concentration” value in [8] is 0.919 (inactive); in experiment [9], 0.996 (inactive). Also, the “fold change of Cadaverine concentration” value in [10] is 1.11 (inactive); in [11], 0.992 (inactive). Further, the “fold change of 2-Phenylethylamine concentration” value in experiment [12] is 0.976 (inactive).

Turning to `CC[C@@H](CO)NCCN[C@@H](CC)CO` [Ethambutol dihydrochloride] (20 µM), the growth was determined as 0.97 in experiment [1], 1.02 in [2], 1.01 in experiment [3] and 0.965 in [4]. Also, the “fold change of Histamine concentration” value in [5] was 0.958 (inactive). Moreover, the “fold change of Tryptamine concentration” value in experiment [6] is 0.996 (inactive); in [7], 1.04 (inactive). Further, the “fold change of Putrescine concentration” value was 1.05 (inactive) in [8] and 0.987 (inactive) in experiment [9]. The “fold change of Cadaverine concentration” value in experiment [10] was 0.954 (inactive); in experiment [11], 1.01 (inactive). Moreover, in experiment [12], the “fold change of 2-Phenylethylamine concentration” value is 1.09 (inactive).

In the case of `COc1ccc(C[C@@H]2c3cc(OC)c(OC)cc3CC[N@+]2(C)CCC(=O)OCCCCCOC(=O)CC[N@@+]2(C)CCc3cc(OC)c(OC)cc3[C@H]2Cc2ccc(OC)c(OC)c2)cc1OC` [Cisatracurium besylate] (20 µM), the growth in experiment [1] was found to be 1.4; in experiment [2], 1.01; in experiment [3], 1.05; in experiment [4], 1.01. Also, the “fold change of Histamine concentration” value in [5] was 0.758 (inactive). Besides, the figures for the “fold change of Tryptamine concentration” value in [6] and in [7] were 1.05 (inactive) and 1.03 (inactive), respectively. For the same compound, the figures for the “fold change of Putrescine concentration” value in experiment [8] and in experiment [9] were 0.918 (inactive) and 0.929 (inactive), respectively. The “fold change of Cadaverine concentration” value was 0.944 (inactive) in experiment [10] and 1.07 (inactive) in [11]. The “fold change of 2-Phenylethylamine concentration” value in experiment [12] was 1.01 (inactive).

For `COC(=O)N/N=C/c1c[n+]([O-])c2ccccc2[n+]1[O-]` [Carbadox] (20 µM), the growth in experiment [1] was found to be 0.00259; in experiment [2], 0.0346; in [3], 0.0738; in experiment [4], 0.0392. In addition, the “fold change of Histamine concentration” value in experiment [5] is 0.0834 (active). Further, the “fold change of Tryptamine concentration” value is 0.00903 (active) in experiment [6] and 0.0355 (active) in experiment [7]. Besides, the “fold change of Putrescine concentration” value was 0.388 (active) in experiment [8] and 0.377 (active) in experiment [9]. Besides, the “fold change of Cadaverine concentration” value in experiment [10] was 0.187 (active); in experiment [11] it was 0.983 (inactive). Besides, in experiment [12], the “fold change of 2-Phenylethylamine concentration” value was 0.0387 (active).

Regarding `CC(C(=O)O)c1ccc2c(c1)CC(=O)c1ccccc1S2` (centres undefined) [Zaltoprofen] (20 µM), the growth is 0.876 in experiment [1], 0.998 in experiment [2], 0.985 in experiment [3] and 0.873 in experiment [4]. Further, in [5], the “fold change of Histamine concentration” value was 1.1 (inactive). Further, the “fold change of Tryptamine concentration” value is 1.01 (inactive) in experiment [6] and 1.12 (inactive) in [7]. Besides, the “fold change of Putrescine concentration” value in experiment [8] was 1.01 (inactive); in [9], 1.04 (inactive). Also, the entries for the “fold change of Cadaverine concentration” value in experiment [10] and in experiment [11] were 0.931 (inactive) and 1.05 (inactive), respectively. Further, the “fold change of 2-Phenylethylamine concentration” value in experiment [12] is 1.33 (inactive).

As for `O=C(O)c1ccccc1Nc1cc(Cl)ccc1C(=O)O` [Lobenzarit disodium] (20 µM), the growth in experiment [1] is 0.929; in experiment [2], 1; in experiment [3], 1.02; in experiment [4], 1.08. Further, the “fold change of Histamine concentration” value in [5] is 1.02 (inactive). In addition, the figures for the “fold change of Tryptamine concentration” value in [6] and in [7] were 1.07 (inactive) and 0.976 (inactive), respectively. In addition, the entries for the “fold change of Putrescine concentration” value in experiment [8] and in experiment [9] were 0.987 (inactive) and 0.994 (inactive), respectively. The entries for the “fold change of Cadaverine concentration” value in experiment [10] and in [11] were 0.932 (inactive) and 1 (inactive), respectively. Moreover, the “fold change of 2-Phenylethylamine concentration” value in experiment [12] is 1.01 (inactive).

With `CC(C)c1cc2c(cc1S(=O)(=O)O)[C@@]1(C)CCC[C@@](C)(C(=O)O)[C@@H]1CC2` [Ecabet sodium] (20 µM), the growth came to 1.16 in [1], 1 in [2], 1.01 in [3] and 0.982 in [4]. Further, the “fold change of Histamine concentration” value in [5] is 0.974 (inactive). Moreover, the “fold change of Tryptamine concentration” value was 0.972 (inactive) in experiment [6] and 1.01 (inactive) in [7]. Also, the “fold change of Putrescine concentration” value in [8] is 0.955 (inactive); in experiment [9] it was 1 (inactive). Besides, the “fold change of Cadaverine concentration” value in [10] was 1.01 (inactive); in experiment [11], 0.991 (inactive). In addition, the “fold change of 2-Phenylethylamine concentration” value in [12] is 0.995 (inactive).

As for `Clc1ccc(C(c2ccccc2Cl)C(Cl)Cl)cc1` (centres undefined) [Mitotane] (20 µM), the growth in experiment [1] turned out to be 1.01; in [2], 1.04; in [3], 1.03; in experiment [4], 1.34. For the same compound, the “fold change of Histamine concentration” value in experiment [5] is 1.01 (inactive). For the same compound, the “fold change of Tryptamine concentration” value in experiment [6] is 0.997 (inactive); in [7], 1.01 (inactive). The “fold change of Putrescine concentration” value in experiment [8] is 1.03 (inactive); in [9] it was 1 (inactive). Besides, the results for the “fold change of Cadaverine concentration” value in [10] and in experiment [11] were 1.03 (inactive) and 1.01 (inactive), respectively. Besides, the “fold change of 2-Phenylethylamine concentration” value in [12] is 1.03 (inactive).

Turning to `O=C(NC1CCN(CCCCC2(C(=O)NCC(F)(F)F)c3ccccc3-c3ccccc32)CC1)c1ccccc1-c1ccc(C(F)(F)F)cc1` [Lomitapide] (20 µM), the growth in experiment [1] turned out to be 1.1; in [2] it was 1; in experiment [3], 1.06; in [4] it was 1.07. In addition, the “fold change of Histamine concentration” value in experiment [5] was 0.938 (inactive). For the same compound, the “fold change of Tryptamine concentration” value in [6] was 1.01 (inactive); in experiment [7] it was 0.709 (active). Moreover, the “fold change of Putrescine concentration” value in [8] is 1.02 (inactive); in experiment [9], 1.01 (inactive). In addition, the “fold change of Cadaverine concentration” value in experiment [10] is 1.04 (inactive); in experiment [11], 1.01 (inactive). Also, the “fold change of 2-Phenylethylamine concentration” value in experiment [12] was 0.847 (inactive).

As for `C[C@@H]1C[C@H]2[C@@H]3C[C@H](F)C4=CC(=O)C=C[C@]4(C)[C@@]3(F)[C@@H](O)C[C@]2(C)[C@@]1(O)C(=O)COC(=O)C(C)(C)C` [Flumethasone pivalate] (20 µM), the growth in [1] was 0.889; in experiment [2] it was 0.954; in experiment [3], 1; in [4], 0.811. The “fold change of Histamine concentration” value in experiment [5] is 1.04 (inactive). The “fold change of Tryptamine concentration” value is 1 (inactive) in experiment [6] and 1.04 (inactive) in experiment [7]. Moreover, the “fold change of Putrescine concentration” value is 1 (inactive) in [8] and 0.998 (inactive) in experiment [9]. The “fold change of Cadaverine concentration” value in experiment [10] is 1.02 (inactive); in [11] it was 0.984 (inactive). In addition, the “fold change of 2-Phenylethylamine concentration” value in [12] is 1.05 (inactive).

With `OC[C@H]1O[C@@H](n2cnc3cncnc32)[C@H](O)[C@@H]1O` [Nebularine] (20 µM), the growth came to 0.985 in [1], 0.971 in experiment [2], 1.01 in [3] and 0.831 in experiment [4]. Further, the “fold change of Histamine concentration” value in experiment [5] was 0.982 (inactive). Also, the “fold change of Tryptamine concentration” value in experiment [6] was 0.874 (inactive); in [7], 0.943 (inactive). Also, the “fold change of Putrescine concentration” value in experiment [8] was 0.795 (inactive); in [9], 1.01 (inactive). For the same compound, the “fold change of Cadaverine concentration” value in [10] is 0.943 (inactive); in experiment [11], 0.998 (inactive). In addition, in [12], the “fold change of 2-Phenylethylamine concentration” value is 0.946 (inactive).
